# From article PMC5540273 (PLoS ONE, 2017)
# Where “and” joins values, the source holds several entries; their conditions need not be identical. Equal entries are not always repeated. Where two headings read alike, the source gives them in different places.
# Experiments:
# CHEK2 = conditions: concentration: 1 μM, replicates: in singlicate; n = 1
# CIT = conditions: n = 1
# CLK1 = conditions: n = 1
# CLK2 = conditions: concentration: 1 μM, replicates: in singlicate; n = 1
# CLK3 = conditions: n = 1
# CLK4 = conditions: n = 1
# CSF1R-autoinhibited = conditions: concentration: 1 μM, replicates: in singlicate; n = 1
# CSF1R = conditions: n = 1
# CSK = conditions: n = 1
# CSNK1A1L = conditions: n = 1
# [1] = concentration: 1 μM, replicates: in singlicate
# [2] = concentration: 1 μM,replicates: in singlicate, 1 µM
# 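Further: KINOMEscan kinase panel screen.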
SMILES,%Inh (CHEK2) [%],%Inh (CIT; [1]) [%],%Inh (CLK1; [1]) [%],%Inh (CLK2) [%],%Inh (CLK3; [1]) [%],%Inh (CLK4; [1]) [%],%Inh (CSF1R-autoinhibited) [%],%Inh (CSF1R; [1]) [%],%Inh (CSK; [1]) [%],%Inh (CSNK1A1L; [1]) [%],%Inh (CIT; [2]),%Inh (CLK1; [2]),%Inh (CLK3; [2]),%Inh (CLK4; [2]),%Inh (CSF1R; [2]),%Inh (CSK; [2]),%Inh (CSNK1A1L; [2])
Cn1ccc2ncnc(Oc3cccc(C(=O)Nc4ccccc4)c3)c21,0,8,9,0,0,18,9,6,14,2,–,–,–,–,–,–,–
CSc1nn2c(=O)cc(N3CCOCC3)nc2n1Cc1cccc(C(F)(F)F)c1C [GSK2363608],0,–,–,0,–,–,0,–,–,–,23% and 2%,43% and 31%,0% and 6%,17% and 0%,23% and 9%,11% and 0%,8% and 7%
COc1cc2ncn(-c3cc(OCC4CCCO4)c(C(N)=O)s3)c2cc1OC (centres unmarked) [GSK204607],20,12,22,0,10,18,3,5,0,0,–,–,–,–,–,–,–
Cc1ccc(C(=O)Nc2ccc(Nc3ccnc4cc(-c5ccccn5)ccc34)cc2O)cc1.Cl [GW440146],4,2,13,1,0,23,0,35,34,0,–,–,–,–,–,–,–
Cl.Oc1ccc(-c2nc(-c3ccccc3)[nH]c2-c2ccncc2)cc1 [SB-428218],0,0,0,6,0,0,55,10,0,11,–,–,–,–,–,–,–
O=C(Nc1n[nH]c2cc(-c3cccc(F)c3F)ccc12)C1CC1 [SB-733894],0,6,0,13,0,0,0,7,0,0,–,–,–,–,–,–,–
Cn1ccc2ncnc(Oc3ccc(Nc4nc5ccccc5[nH]4)cc3)c21,23,8,0,12,0,0,0,17,0,8,–,–,–,–,–,–,–
Nc1nc(-c2nccs2)c(-c2ccnc3ccccc23)s1 [GW693542],0,44,22,0,0,16,0,0,9,23,–,–,–,–,–,–,–
O=S(=O)(c1ccc(-c2ccnc3[nH]ccc23)cc1)N1CCCC1 [GSK846226],15,36,63,45,57,41,0,17,10,2,–,–,–,–,–,–,–
Cc1cccc(-c2nc(-c3ccc(S(C)(=O)=O)cc3)sc2-c2ccnc(NCCc3ccccc3)c2)c1,0,0,8,2,12,1,1,72,2,0,–,–,–,–,–,–,–
COc1ccc(C2=C(Nc3cccc(C(=O)O)c3)C(=O)NC2=O)cc1 [SB-390765],0,0,11,3,8,4,26,18,12,11,–,–,–,–,–,–,–
Cc1cccc(-c2nc(Nc3ccc4[nH]ncc4c3)c3ccccc3n2)n1 [GW857175],0,9,33,14,4,12,33,7,0,0,–,–,–,–,–,–,–
Cc1cccc(-c2nc(Nc3ccncc3)c3ccccc3n2)n1 [GW855857],0,91.1,10,8,31,0,0,0,4,10,–,–,–,–,–,–,–
O=C(Nc1n[nH]c2nc(-c3nccs3)c(Br)cc12)C1CC1 [SB-742251],0,3,1,0,11,0,17,0,0,19,–,–,–,–,–,–,–
Nc1ncnc2[nH]c(-c3ccccc3)nc12 [AH5015],0,9,67,57,0,71,7,13,0,1,–,–,–,–,–,–,–
C[C@@H]1CCCCN1c1cc(-c2ccc3c(N)n[nH]c3c2)nc(N)n1 [GSK2258759],12,36,12,0,0,13,13,2,2,0,–,–,–,–,–,–,–
Cc1cccc(-c2cc(Nc3ccncc3)c3ccccc3n2)n1 [GSK223675],0,23,22,0,10,5,0,8,0,0,–,–,–,–,–,–,–
COc1ccccc1-c1ccc2c(NC(=O)C3CC3)n[nH]c2n1 [SB-711239],19,22,3,0,0,33,30,0,62,6,–,–,–,–,–,–,–

SMILES,%Inh (CHEK2) [%],%Inh (CIT; [1]) [%],%Inh (CLK1; [1]) [%],%Inh (CLK2) [%],%Inh (CLK3; [1]) [%],%Inh (CLK4; [1]) [%],%Inh (CSF1R-autoinhibited) [%],%Inh (CSF1R; [1]) [%],%Inh (CSK; [1]) [%],%Inh (CSNK1A1L; [1]) [%],%Inh (CIT; [2]),%Inh (CLK1; [2]),%Inh (CLK3; [2]),%Inh (CLK4; [2]),%Inh (CSF1R; [2]),%Inh (CSK; [2]),%Inh (CSNK1A1L; [2])
CN1C(=O)C(Nc2ccc(Cl)c(C(=O)O)c2)=C(c2ccc(Cl)cc2)C1=O [SB-404290],0,0,18,7,25,2,0,3,0,15,–,–,–,–,–,–,–
COc1ccc(CNC(=O)NC2CCN(c3ccnc(Nc4cc(OC)c(OC)c(OC)c4)n3)C2)cc1 (centres unmarked) [GSK1379748],47,20,11,0,0,0,17,13,0,0,–,–,–,–,–,–,–
COc1cc(Nc2nccc(N3CCC(NC(=O)Nc4cc(C)ccc4C)C3)n2)cc(OC)c1OC (centres unmarked) [GSK1379762],0,11,32,6,0,29,0,14,0,17,–,–,–,–,–,–,–
O=C(Nc1ccccc1)Nc1cccc(Oc2ccc3nccn3n2)c1,1,100,6,0,0,0,0,99.6,0,59,–,–,–,–,–,–,–
CCn1c(-c2cccnc2O)nc2cnccc21 [SB-736715],0,0,10,0,0,0,2,0,0,84,–,–,–,–,–,–,–
Fc1cc(Cl)ccc1Nc1ccnc2cc(I)ccc12 [GW551191],0,37,27,0,5,5,0,0,0,0,–,–,–,–,–,–,–
COc1cc2nccc(Nc3ccc(NC(=O)c4ccc(C)cc4)c(O)c3)c2cc1OC.Cl [GW440132],11,11,37,0,87,14,15,18,0,9,–,–,–,–,–,–,–
COc1cc2ncnc(Nc3ccc4nc(-c5ccccc5)[nH]c4c3)c2cc1OC.Cl [GW282450],26,59,14,0,12,3,0,3,10,0,–,–,–,–,–,–,–
COc1ccc2nc(-c3cccc(C)n3)nc(Nc3ccncc3)c2c1 [GSK204919],0,73,18,0,2,26,0,3,0,5,–,–,–,–,–,–,–
COC(=O)c1c(-c2ccccc2)c2cc(C(=O)O)ccc2c(=O)n1Cc1ccccc1,13,2,0,13,0,0,0,50,8,0,–,–,–,–,–,–,–
Cc1c(O)cccc1Nc1ccnc2ccc(C(F)(F)F)cc12.Cl [GW466413],0,42,22,14,0,38,0,0,0,3,–,–,–,–,–,–,–
O=C(Nc1n[nH]c2nc(-c3nccs3)c(Br)cc12)C1CCCC1 [SB-742609],0,36,22,0,4,0,0,3,0,6,–,–,–,–,–,–,–
Fc1cccc(COc2nnc(-c3ccc4c(c3)CCO4)o2)c1,10,0,32,13,0,53,0,11,0,12,–,–,–,–,–,–,–
COc1ccc(Nc2nccc(-c3cccc(NC(=O)c4cc5cc(F)ccc5[nH]4)c3)n2)cc1 [GSK1229782],37,44,33,0,12,28,57,10,0,20,–,–,–,–,–,–,–
COc1ccccc1CNC(=O)c1cc(C(=O)c2ccccc2C)c[nH]1 [GSK364507],0,9,17,0,0,9,0,11,0,20,–,–,–,–,–,–,–
O=C1NC(=O)C(N2CCc3ccccc32)=C1c1ccccc1Cl [SB-373598],0,29,12,45,0,19,0,4,46,15,–,–,–,–,–,–,–
Cc1csc(-c2nc(Nc3ccncc3)c3ccccc3n2)n1 [GW869640],15,61,15,19,35,8,28,0,3,10,–,–,–,–,–,–,–
